ST2 inh = IL1RL1 inhibition. Q01638. AlphaLISA ST2-Fc/biotin-IL-33 interaction, 1 h. inhibition, % for hits at 17 µM. actives 2.3% (n = 78,000). AID 1259354; in the data active means inhibition above about 30%
Target sequence (Q01638 whole entry, looked up): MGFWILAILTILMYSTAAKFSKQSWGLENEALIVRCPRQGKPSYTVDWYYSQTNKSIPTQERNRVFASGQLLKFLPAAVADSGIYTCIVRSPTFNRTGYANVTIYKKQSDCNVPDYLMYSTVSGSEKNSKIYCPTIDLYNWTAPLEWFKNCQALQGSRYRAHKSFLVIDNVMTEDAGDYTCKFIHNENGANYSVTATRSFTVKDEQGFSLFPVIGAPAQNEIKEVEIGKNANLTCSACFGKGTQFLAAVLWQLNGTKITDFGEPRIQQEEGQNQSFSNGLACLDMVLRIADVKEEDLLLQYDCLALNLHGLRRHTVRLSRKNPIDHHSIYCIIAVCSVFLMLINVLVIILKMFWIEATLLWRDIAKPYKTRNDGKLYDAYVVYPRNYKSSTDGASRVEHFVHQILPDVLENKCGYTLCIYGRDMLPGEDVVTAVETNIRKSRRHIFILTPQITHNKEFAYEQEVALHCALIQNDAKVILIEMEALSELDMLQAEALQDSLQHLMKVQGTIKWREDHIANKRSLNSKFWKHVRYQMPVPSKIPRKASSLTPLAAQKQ
Large screens that a line does not name were inactive; ! = not active in a repeat. This is one part of a sample in which hits are shown more often than they occur.

O=C(Nc1c2c(nn1-c1ccc(Cl)cc1)CSC2)c1cccs1	none
O=C(c1ccc2c(c1)OCO2)C1CCCN(Cc2nc(-c3ccccc3)cs2)C1 (centres undefined)	none
O=[N+]([O-])c1cc(C=Nc2ccccc2I)ccc1Br	ST2 inh 35%
COc1ccc(Nc2ncnc3nc[nH]c23)cc1OC	none
O=C(CCN1CCOCC1)NCC1OCCc2ccccc21 (centres undefined)	none
O=C(Nc1nc(-c2cccs2)cs1)c1ccc(Br)cc1	none
O=C(N[C@H]1CCN2C(=O)c3cc(-c4ccccc4F)ccc3NC(=O)[C@@H]2C1)c1ccco1	ST2 inh 60.0%
CC1(c2ccc(Cl)cc2)CC(C)(C)N(C(=O)CSC#N)c2ccccc21 (centres undefined)	none
N=C1SCCN1CC(=O)c1ccc(Br)cc1	ST2 inh 48%!
Cc1n[nH]c(C)c1S(=O)(=O)N1CCN(C(c2ccccc2)c2ccc(Cl)cc2)CC1 (centres undefined)	none
CC1(c2cccnc2)CC(=O)c2cc(O)ccc2O1 (centres undefined)	none
COc1ccc(NC2CCCN(C3CCN(c4ccccc4C)CC3)C2)cc1OC (centres undefined)	ST2 inh 34.0%
COc1ccc(Br)c2c1-c1nc(NC(C)=O)sc1C2	none
CCNC(=O)O[C@@H]1CO[C@H]2[C@@H]1OC[C@@H]2NC(=S)Nc1cccc(C(=O)OC)c1	ST2 inh 34%
CCCC(CC)Oc1nc2ccccc2s1 (centres undefined)	none
CCOc1cc(/C=C2\C(=O)NC(=O)N(c3ccccc3)C2=O)ccc1O	none
CCCOC(=O)COc1ccc2c(=O)c(-c3ccccc3OC)coc2c1	none
O=C1NCCN2CCN(C(=O)Nc3ccc(-c4ccccc4)cc3)CC12 (centres undefined)	none
O=C(CC1(O)C(=O)N(Cc2ccc(Cl)cc2)c2ccccc21)c1ccccc1O (centres undefined)	none
COC(=O)Oc1cc2oc(=O)sc2cc1Cl	none
CC(=O)Nc1ccc(S(=O)(=O)O)cc1	none
CCC1Oc2ccccc2N(CC(=O)NCCN2CCCC2)C1=O (centres undefined)	none
CN(C)CCNc1ccc(Cl)cc1[N+](=O)[O-]	none
COc1ccc(C(=O)N2CC[C@@H](CC(=O)O)[C@@H](CCN3CCN(c4cccc(C(F)(F)F)c4)CC3)C2)cc1	none
Cc1cc(C)c(C(=O)N2CCCC(C(=O)c3ccc(C(F)(F)F)cc3)C2)[nH]1 (centres undefined)	none
Cn1c(=O)c2c(nc(N3CCCCC3)n2CCSc2nc3ccccc3o2)n(C)c1=O	ST2 inh 36%!
CSc1nnc2c(n1)OC(c1ccc(Br)o1)Nc1ccc(Br)cc1-2 (centres undefined)	none
Cc1nnc2n1N=C(c1ccc(Cl)cc1)CS2	ST2 inh 39.0%!
CCOC(=O)c1c(CC(C)C)csc1NC(=O)c1ccc(C)cc1	none
O=C(c1ccc(Cl)cc1)N1CCN(c2ccc([N+](=O)[O-])c3ncccc23)CC1	none
Cc1cc(C)n(C)c(=O)c1C(=O)N(C)Cc1csc(C(C)C)n1	none
O=C1NC(=Nc2ccccc2)S/C1=C/c1ccccn1	none
Cc1cc2ccccc2n1CCNS(C)(=O)=O	none
COCC(C)NC(=O)c1cc(-c2ccc3c(c2)OCO3)on1 (centres undefined)	none
COc1ccc(CN(C)Cc2ccccc2)cc1	none
O[C@@H]1C[C@@H](c2nc(-c3cccnc3)no2)N(Cc2ccccc2)C1	none
Cc1cccc(CN(C(=O)C(=O)N2CCCC2)C(C)C)c1	none
Cc1oc(-c2ccc(Cl)cc2)nc1CSCC(=O)NC1CCCCCC1	none
Cc1ccc(-n2c(CN3CCN(S(=O)(=O)c4ccc5c(c4)CCC5)CC3)nc3cccnc32)cc1	none
N#Cc1c(-c2ccccc2)cc(-c2cccs2)nc1Br	none
Cc1ccc(N2C(=O)S/C(=C\c3ccc(O)cc3)C2=O)cc1	none
O=C(CCc1ccccc1)Nc1nnc(-c2ccc3c(c2)OCO3)s1	none
COc1ccc(CC(=O)N2CCC3(CC2)CC3C(=O)NCCCc2ccccc2)cc1OC (centres undefined)	none
CC(C)C(=O)Nc1ncc(Cc2cccc(Cl)c2Cl)s1	none
N=C1S/C(=C\c2ccc(O)cc2)C(=O)N1c1ccc(F)cc1	none
COc1cc(/C=C2\Sc3ccccc3C2=O)cc([N+](=O)[O-])c1O	ST2 inh 30%
O=C(CN1C(=O)/C(=C\c2ccc(Cl)cc2)Sc2ccccc21)NCCN1CCCC1	ST2 inh 33.0%
COc1ccc(-n2nc3c(c2NC(=O)c2ccc(OC)cc2OC)CSC3)cc1	none
COc1cc(Br)cc(/C=C2/NC(=O)NC2=O)c1O	none
c1ccc2c(CN3CCOCC3)ccnc2c1	ST2 inh 40.0%
O=C1CCCC2=C1C(c1ccc(F)cc1)Nc1ccccc1N2 (centres undefined)	none
COc1ccc(-c2nnc3n2N=C(c2cccc(Br)c2)CS3)cc1	none
Cc1ccc2c(c1)C1CC(C)(O2)N(c2ccccc2)C(=O)N1 (centres undefined)	none
CC1CC(=O)N(CC(=O)NCc2ccco2)c2ccccc2S1 (centres undefined)	none
CC12COc3ccccc3C1c1sc(=O)[nH]c1SC2 (centres undefined)	ST2 inh 32%
O=C(Nc1ccccc1-c1ccccc1NC(=O)c1ccccc1Cl)c1ccccc1Cl	none
COc1cc(/C=C2/SC(=O)NC2=O)ccc1O	none
Cc1nnc(NC(=O)CSc2cn(Cc3ccccc3Cl)c3ccccc23)s1	none
CCC1CN(C(=O)c2cc3ncccn3n2)CCC(=O)N1Cc1ccccc1 (centres undefined)	none
Cc1cc(C)n(-c2ccc(NC(=O)C3CCN(C(=O)CCc4cnn(C)c4)CC3)cc2)n1	none
CCOC(=O)c1cccnc1NCc1cccnc1N1CCN(C(C)=O)CC1	none
C(=C\c1nnc(-c2ccccc2)o1)/c1ccccc1	ST2 inh 34.0%
CCOC(=O)c1c(-c2ccccc2)oc2ccc(OC)cc12	none
COc1ccc(-c2noc([C@@H]3C[C@@H](O)CN3Cc3ccc(Cl)cc3)n2)cc1	none
Cc1nnc([C@H]2CCN(C(=O)C3CC3)C2)o1	none
Cc1ccc(-c2nc(-c3ccncc3)no2)cc1C	none
O=C(O)c1cccc(NC(=O)c2ccc(-c3ccccc3)cc2)c1	none
CC1C(=O)N(C)CCN1Cc1cccc(OCc2ccccn2)c1 (centres undefined)	none
COc1ccc(C(=O)Nc2nc3ccc(S(C)(=O)=O)cc3s2)c(OC)c1	none
CCOC(=O)C1(Cc2ccccc2Cl)CCN(C(=O)C#Cc2ccccc2)CC1	none
COC(=O)C1=C(NC(=O)c2ccc(OC)cc2OC)CCS1	ST2 inh 32%
N#CSc1ccc(NC2(c3ccccc3)C(=O)c3ccccc3C2=O)cc1	ST2 inh 34%
CCc1ccccc1-c1nc(OC)nc(OC)n1	none
